# Records with an inconclusive call do not appear. A call without a number means that no potency is given here. Calls of active or inactive are those of the source. Unless noted, the call rests on the fitted dose curve; in most records, active means well fitted curve in the direction sought with a large enough effect in the repeat runs; inconclusive means weak or mixed curves; inactive means no such curve, though single readings can be large; an effect the other way counts as inactive or inconclusive.
# Key:
# [1] = qHTS assay to identify small molecule agonists of the sonic hedgehog signaling (Shh) pathway (AID 1259368; calls by dose curve;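 further: NIH/3T3-derived 3T3Gli1-Luc cells carrying a stable Gli1-driven firefly luciferase reporter; series mostly up to about 92 µM; nearly all actives have a fitted effect of over 15% in size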)
# How it was run: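 Read-out: firefly luciferase luminescence from a Gli1 response element reporter stably integrated in NIH/3T3-derived 3T3Gli1-Luc cells, measured 30 min at room temperature after reagent addition. Compound exposure lasted 24 hr at 37 C, 5% CO2.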
# [2] = target: Estrogen receptor beta (Homo sapiens) (UniProt Q92731); test: qHTS assay to identify small molecule antagonists of the estrogen receptor beta (ER-beta) signaling pathway (AID 1259378; active means well fitted inhibition curve with a large enough effect in the signal ratio in the repeat runs, not every such curve was filed as active; the % refers to the signal ratio)
# How it was run: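 ER-beta-UAS-bla HEK293T cells in 2% charcoal-stripped FBS medium treated with compound plus 1nM final 17-beta-estradiol for 16 hr at 37C. Beta-lactamase reporter read by FRET substrate fluorescence after 2 hours at room temperature.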
# [3] = qHTS assay to identify small molecule agonists of the estrogen receptor beta (ER-beta) signaling pathway - cell viability counter screen (AID 1259380); further: nearly all actives have a fitted effect of over 30% in size; further: potency means the concentration at half of the fitted maximal effect
# How it was run: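 Luminescence read-out (CellTiter-Glo, 30 min, room temp) taken in the same wells as the beta-lactamase reporter assay; ER-beta-UAS-bla HEK293T cells exposed to DMSO-dissolved compounds for 16 hr at 37C in 2% charcoal-stripped FBS medium.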
# [4] = qHTS assay to identify small molecule antagonists of the estrogen receptor beta (ER-beta) signaling pathway - cell viability counter screen (AID 1259382); further: nearly all actives have a fitted effect of over 55% in size; further: potency means the concentration at half of the fitted maximal effect
# How it was run: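 Luminescent ATP read-out (CellTiter-Glo, 30 min, RT) taken in the same wells as the bla reporter assay. HEK293T ER-beta-UAS-bla cells in 2% charcoal-stripped FBS were exposed to compounds with 1nM E2 for 16 hr at 37C.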
# [5] = target: Estrogen receptor (Homo sapiens) (UniProt P03372); test: qHTS assay to identify small molecule agonists of the estrogen receptor alpha (ER-alpha) signaling pathway in the presence of an antagonist (AID 1259383; calls by dose curve; further: top concentration of the series differs between compounds; nearly all actives have a fitted effect of over 15% in size)
# How it was run: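 Luciferase luminescence (ONE-Glo, 30min at room temperature) measured in VM7Luc4E2 cells after 22hr compound exposure at 15 concentrations, with 10.0nM ICI-182,780 final present; cells express endogenous ER-alpha and carry four EREs upstream of luciferase.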
# [6] = qHTS assay to identify small molecule agonists or antagonists of the thyroid stimulating hormone receptor (TSHR) signaling pathway - wild type cell line counter screen (AID 1259384; calls by dose curve)
# How it was run: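 Wild-type Hek293 cells, 800/well, 18 h at 37C, then compound with Ro20-1724 for 30 min RT. cAMP by HTRF (cAMP-d2/anti-cAMP cryptate), 1 h RT, fluorescence read. 15 concentrations, triplicates.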
# [7] = qHTS assay to identify small molecule agonists of the estrogen receptor alpha (ER-alpha) signaling pathway in the presence of an antagonist - cell viability counter screen (AID 1259386);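 further: cells exposed to compounds for 22 h at 37 °C before the viability read; nearly all actives have a fitted effect of over 30% in size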; further: potency means the concentration at half of the fitted maximal effect
# How it was run: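 Read-out: CellTiter-Fluor fluorescence after 1hr reagent incubation, measured in the same wells as the luciferase readout. VM7Luc4E2 cells were exposed to 15 compound concentrations with 10.0nM ICI-182,780 for 22hr at 37C.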
# [8] = target: Progesterone receptor (Homo sapiens) (UniProt P06401); test: qHTS assay to identify small molecule antagonists of the progesterone receptor (PR) signaling pathway (AID 1346795; active means well fitted inhibition curve with a large enough effect in the signal ratio in the repeat runs, not every such curve was filed as active; the % refers to the signal ratio)
# How it was run: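 After 6 hr plating at 37C in 2% stripped-serum medium, PR-UAS-bla HEK293T cells got compounds, then 1 nM R5020. Sixteen hours later, LiveBLAzer substrate was applied for 2 hr at room temperature and fluorescence was recorded.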
# [9] = qHTS assay to identify small molecule antagonists of the progesterone receptor (PR) signaling pathway - cell viability counter screen (AID 1346798); further: series mostly up to about 92 µM; nearly all actives have a fitted effect of over 50% in size
# How it was run: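 Viability was determined by ATP-based luminescence (CellTiter-Glo) in PR-UAS-bla HEK293T cells cultured in 2% charcoal-stripped serum and incubated 16 hr with compounds under R5020 stimulation.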
# [10] = qHTS assay to identify small molecule agonists of the progesterone receptor (PR) signaling pathway - cell viability counter screen (AID 1346799; calls by dose curve; further: nearly all actives have a fitted effect of over 45% in size; further: potency means the concentration at half of the fitted maximal effect)
# How it was run: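 Viability was scored by ATP luminescence (CellTiter-Glo, 30 min, room temperature) in the same wells used for the reporter readout, after 16 hr compound exposure of PR-UAS-bla HEK293T cells.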
# [11] = qHTS assay to identify small molecule antagonists of the TGF-beta/Smad signaling pathway - cell viability counter screen (AID 1346824); further: nearly all actives have a fitted effect of over 50% in size
# How it was run: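 SBE-bla HEK 293T cells, incubated overnight, then compound plus 0.25 ng/mL TGF-beta1 (stock added) for 5 hr at 37 C. Viability was read in the same wells by CellTiter-Glo luminescence after 30 min at room temperature.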
# [12] = qHTS assay to identify small molecule agonists of the TGF-beta/Smad signaling pathway - cell viability counter screen (AID 1346829); further: top concentration of the series differs between compounds; nearly all actives have a fitted effect of over 45% in size
# How it was run: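 SBE-bla HEK 293T cells plated overnight, compound exposure 5 hr at 37 C. Viability read in the same wells by CellTiter-Glo luminescence after 30 min at room temperature, following the beta-lactamase read.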
# [13] = qHTS assay to identify small molecule agonists of the TGF-beta/Smad signaling pathway (AID 1346859; active means well fitted activation curve with a large enough effect in the signal ratio in the repeat runs, not every such curve was filed as active; the % refers to the signal ratio; further: series mostly up to about 77 µM)
# How it was run: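 Dual-wavelength fluorescence (460/530 nm emission) quantified beta-lactamase expression under the Smad binding element in HEK 293T cells following 5 hr compound treatment at 37 C.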
# [14] = target: Thyrotropin-releasing hormone receptor (Homo sapiens) (UniProt P34981); test: qHTS assay to identify small molecule antagonists of the thyrotropin-releasing hormone receptor (TRHR) signaling pathway (AID 1346877; active means well fitted inhibition curve with a large enough effect in the repeat runs, not every such curve was filed as active; further: series mostly up to about 51 µM)
# How it was run: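 HEK293/TRHR cells, 18 h, 37 °C; Ca2+ dye 2 h; cpd 5 min RT; TRH 1 nM final; fluorescence read 3 min, 1 s intervals; 15 concs, triplicate.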
# [15] = qHTS assay to identify small molecule antagonists of the sonic hedgehog signaling (Shh) pathway (AID 1259369; calls by dose curve; further: nearly all actives have a fitted effect of over 45% in size)
# How it was run: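 Luminescence readout: firefly Luc under Gli1 response element in 3T3Gli1-Luc cells (NIH/3T3 clone). Antagonist mode, stimulation by conditioned medium; compound exposure 24hr at 37 C, 5% CO2.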
# [16] = target: Thyrotropin receptor (Homo sapiens) (UniProt P16473); test: qHTS assay to identify small molecule antagonists of the thyroid stimulating hormone receptor (TSHR) signaling pathway (AID 1259385; calls by dose curve; further: nearly all actives have a fitted effect of over 20% in size)
# How it was run: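 TSHR-HEK293 cells (800/well) plated 18 h, then compounds with Ro20-1724 and TSH at 1.5 ng/mL final, 30 min at room temperature. cAMP quantified by HTRF (cAMP-d2/anti-cAMP-cryptate, 1 h); 15 concentrations in triplicate.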
# [17] = target: Progesterone receptor (Homo sapiens) (UniProt P06401); test: qHTS assay to identify small molecule agonists of the progesterone receptor (PR) signaling pathway (AID 1346784; calls by dose curve; further: nearly all actives have a fitted effect of over 30% in size)
# How it was run: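 The screen uses PR-UAS-bla HEK 293T cells in charcoal-stripped serum (2%). Compounds are applied for 16 hr at 37C after a 6 hr pre-incubation, and reporter activity is detected with a FRET beta-lactamase substrate after 2 hr at room temperature.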
# [18] = target: Estrogen receptor beta (Homo sapiens) (UniProt Q92731); test: qHTS assay to identify small molecule agonists of the estrogen receptor beta (ER-beta) signaling pathway (AID 1259377; active means well fitted activation curve with a large enough effect in the signal ratio in the repeat runs, not every such curve was filed as active; the % refers to the signal ratio)
# How it was run: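 Measured by fluorescence intensity from a B/G FRET beta-lactamase substrate (2 h, room temperature) in ER-beta-UAS-bla HEK293T cells treated with DMSO-dissolved compounds for 16 hr at 37C and 5% CO2.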
# [19] = qHTS assay to identify small molecule agonists of the androgen receptor (AR) signaling pathway in the presence of an antagonist - cell viability counter screen (AID 1259379);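 further: MDA-kb2 human breast cancer cells carrying an MMTV luciferase reporter; series mostly up to about 92 µM; nearly all actives have a fitted effect of over 25% in size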
# How it was run: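 Viability counter screen: CellTiter-Fluor fluorescence, measured in the same wells as the luciferase read-out. MDA-kb2 cells, 3,000/well, with nilutamide at 3.0uM final and compounds at 15 concentrations, 16 hr at 37C, 0% CO2.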
# [20] = target: Androgen receptor (Homo sapiens) (UniProt P10275); test: qHTS assay to identify small molecule agonists of the androgen receptor (AR) signaling pathway in the presence of an antagonist (AID 1259381; calls by dose curve; further: nearly all actives have a fitted effect of over 15% in size)
# How it was run: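 Luciferase read-out (ONE-Glo, 30min room temperature) in MDA-kb2 MMTV-reporter cells; agonist mode run in presence of AR antagonist nilutamide, 3.0uM final. Compounds tested as 15-point series, 16hr exposure at 37C, 0% CO2.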
# Sequence of Thyrotropin-releasing hormone receptor (Homo sapiens) (P34981 whole entry, looked up): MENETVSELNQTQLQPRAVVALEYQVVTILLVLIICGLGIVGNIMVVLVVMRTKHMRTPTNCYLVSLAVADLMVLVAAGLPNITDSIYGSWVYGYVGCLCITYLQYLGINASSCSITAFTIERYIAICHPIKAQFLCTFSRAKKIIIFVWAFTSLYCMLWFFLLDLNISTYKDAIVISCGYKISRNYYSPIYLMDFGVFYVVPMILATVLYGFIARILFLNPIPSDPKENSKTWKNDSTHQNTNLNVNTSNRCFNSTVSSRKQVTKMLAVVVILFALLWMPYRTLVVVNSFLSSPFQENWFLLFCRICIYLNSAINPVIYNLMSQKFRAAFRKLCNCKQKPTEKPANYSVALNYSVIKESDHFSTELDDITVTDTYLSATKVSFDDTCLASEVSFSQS
# Sequence of Estrogen receptor beta (Homo sapiens) (Q92731 whole entry, looked up): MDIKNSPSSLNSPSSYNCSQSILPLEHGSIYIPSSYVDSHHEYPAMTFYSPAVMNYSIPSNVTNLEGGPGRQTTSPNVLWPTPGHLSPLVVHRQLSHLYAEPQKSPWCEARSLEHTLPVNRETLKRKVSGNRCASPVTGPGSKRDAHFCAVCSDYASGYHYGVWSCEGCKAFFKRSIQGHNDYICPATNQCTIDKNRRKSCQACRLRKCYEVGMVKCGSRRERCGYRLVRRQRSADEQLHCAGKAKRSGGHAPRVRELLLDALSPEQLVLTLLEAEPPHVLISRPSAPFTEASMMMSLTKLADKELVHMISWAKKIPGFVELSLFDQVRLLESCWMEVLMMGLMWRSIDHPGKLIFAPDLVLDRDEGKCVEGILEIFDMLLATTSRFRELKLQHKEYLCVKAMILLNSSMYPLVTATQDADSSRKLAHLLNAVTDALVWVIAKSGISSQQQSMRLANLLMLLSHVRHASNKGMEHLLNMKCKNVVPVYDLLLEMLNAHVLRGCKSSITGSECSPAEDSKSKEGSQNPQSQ
# Sequence of Estrogen receptor (Homo sapiens) (P03372 whole entry, looked up): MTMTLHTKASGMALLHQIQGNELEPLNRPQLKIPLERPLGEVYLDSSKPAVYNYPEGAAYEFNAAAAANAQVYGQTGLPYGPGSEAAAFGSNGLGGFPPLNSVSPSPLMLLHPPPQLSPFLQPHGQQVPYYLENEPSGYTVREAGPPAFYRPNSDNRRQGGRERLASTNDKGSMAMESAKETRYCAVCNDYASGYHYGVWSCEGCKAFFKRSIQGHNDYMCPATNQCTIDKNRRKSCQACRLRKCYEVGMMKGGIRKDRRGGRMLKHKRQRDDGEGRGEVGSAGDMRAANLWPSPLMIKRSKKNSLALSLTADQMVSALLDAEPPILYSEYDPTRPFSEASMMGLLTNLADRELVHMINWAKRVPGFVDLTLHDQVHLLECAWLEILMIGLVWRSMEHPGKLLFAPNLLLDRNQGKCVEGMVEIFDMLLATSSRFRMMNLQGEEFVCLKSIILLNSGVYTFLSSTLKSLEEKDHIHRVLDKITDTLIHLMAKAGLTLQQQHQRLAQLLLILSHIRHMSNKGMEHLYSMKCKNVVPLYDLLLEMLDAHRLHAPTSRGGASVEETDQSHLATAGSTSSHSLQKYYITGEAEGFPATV
# Sequence of Thyrotropin receptor (Homo sapiens) (P16473 whole entry, looked up): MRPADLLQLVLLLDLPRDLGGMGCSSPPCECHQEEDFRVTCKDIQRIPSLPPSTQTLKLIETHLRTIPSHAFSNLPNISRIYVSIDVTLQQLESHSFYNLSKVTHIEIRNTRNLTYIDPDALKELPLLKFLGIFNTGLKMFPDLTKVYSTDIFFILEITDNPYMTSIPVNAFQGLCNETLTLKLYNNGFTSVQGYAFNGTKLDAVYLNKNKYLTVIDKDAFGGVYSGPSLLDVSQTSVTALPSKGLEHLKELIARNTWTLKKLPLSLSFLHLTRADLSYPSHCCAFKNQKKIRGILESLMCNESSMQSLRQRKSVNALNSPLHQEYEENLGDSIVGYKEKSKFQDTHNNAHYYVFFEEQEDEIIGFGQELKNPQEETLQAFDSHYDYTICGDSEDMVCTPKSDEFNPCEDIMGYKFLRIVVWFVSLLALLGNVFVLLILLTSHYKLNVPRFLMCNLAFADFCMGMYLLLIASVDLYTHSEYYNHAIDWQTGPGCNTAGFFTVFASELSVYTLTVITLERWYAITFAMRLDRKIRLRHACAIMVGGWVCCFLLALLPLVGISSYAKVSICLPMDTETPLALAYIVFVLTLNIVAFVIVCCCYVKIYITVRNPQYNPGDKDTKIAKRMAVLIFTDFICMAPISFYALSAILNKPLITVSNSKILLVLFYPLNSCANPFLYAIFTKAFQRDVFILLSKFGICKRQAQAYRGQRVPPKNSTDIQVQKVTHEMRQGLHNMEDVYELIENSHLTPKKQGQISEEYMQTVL
# Sequence of Progesterone receptor (Homo sapiens) (P06401 whole entry, looked up): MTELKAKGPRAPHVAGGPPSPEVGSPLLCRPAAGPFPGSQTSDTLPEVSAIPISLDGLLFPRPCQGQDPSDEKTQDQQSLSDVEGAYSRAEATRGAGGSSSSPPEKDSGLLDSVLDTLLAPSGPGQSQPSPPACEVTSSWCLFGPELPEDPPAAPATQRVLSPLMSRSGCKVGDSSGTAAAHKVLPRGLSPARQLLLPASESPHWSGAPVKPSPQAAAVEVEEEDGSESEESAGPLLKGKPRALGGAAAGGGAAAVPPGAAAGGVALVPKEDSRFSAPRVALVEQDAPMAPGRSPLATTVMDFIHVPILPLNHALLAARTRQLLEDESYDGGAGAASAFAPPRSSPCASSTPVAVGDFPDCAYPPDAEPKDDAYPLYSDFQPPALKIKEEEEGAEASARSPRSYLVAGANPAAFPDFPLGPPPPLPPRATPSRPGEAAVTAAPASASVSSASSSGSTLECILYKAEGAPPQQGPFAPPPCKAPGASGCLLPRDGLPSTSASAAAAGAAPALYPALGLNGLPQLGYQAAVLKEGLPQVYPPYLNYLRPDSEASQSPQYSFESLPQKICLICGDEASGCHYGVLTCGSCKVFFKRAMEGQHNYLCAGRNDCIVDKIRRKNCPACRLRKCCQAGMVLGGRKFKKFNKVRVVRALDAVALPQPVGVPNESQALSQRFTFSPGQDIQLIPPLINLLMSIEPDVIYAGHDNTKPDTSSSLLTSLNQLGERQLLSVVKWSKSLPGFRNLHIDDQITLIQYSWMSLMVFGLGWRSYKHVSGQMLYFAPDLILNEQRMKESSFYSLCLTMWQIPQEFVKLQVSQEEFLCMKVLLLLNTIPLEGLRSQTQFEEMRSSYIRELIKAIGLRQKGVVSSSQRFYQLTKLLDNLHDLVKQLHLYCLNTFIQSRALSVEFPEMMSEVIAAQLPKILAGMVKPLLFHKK
# Sequence of Androgen receptor (Homo sapiens) (P10275 whole entry, looked up): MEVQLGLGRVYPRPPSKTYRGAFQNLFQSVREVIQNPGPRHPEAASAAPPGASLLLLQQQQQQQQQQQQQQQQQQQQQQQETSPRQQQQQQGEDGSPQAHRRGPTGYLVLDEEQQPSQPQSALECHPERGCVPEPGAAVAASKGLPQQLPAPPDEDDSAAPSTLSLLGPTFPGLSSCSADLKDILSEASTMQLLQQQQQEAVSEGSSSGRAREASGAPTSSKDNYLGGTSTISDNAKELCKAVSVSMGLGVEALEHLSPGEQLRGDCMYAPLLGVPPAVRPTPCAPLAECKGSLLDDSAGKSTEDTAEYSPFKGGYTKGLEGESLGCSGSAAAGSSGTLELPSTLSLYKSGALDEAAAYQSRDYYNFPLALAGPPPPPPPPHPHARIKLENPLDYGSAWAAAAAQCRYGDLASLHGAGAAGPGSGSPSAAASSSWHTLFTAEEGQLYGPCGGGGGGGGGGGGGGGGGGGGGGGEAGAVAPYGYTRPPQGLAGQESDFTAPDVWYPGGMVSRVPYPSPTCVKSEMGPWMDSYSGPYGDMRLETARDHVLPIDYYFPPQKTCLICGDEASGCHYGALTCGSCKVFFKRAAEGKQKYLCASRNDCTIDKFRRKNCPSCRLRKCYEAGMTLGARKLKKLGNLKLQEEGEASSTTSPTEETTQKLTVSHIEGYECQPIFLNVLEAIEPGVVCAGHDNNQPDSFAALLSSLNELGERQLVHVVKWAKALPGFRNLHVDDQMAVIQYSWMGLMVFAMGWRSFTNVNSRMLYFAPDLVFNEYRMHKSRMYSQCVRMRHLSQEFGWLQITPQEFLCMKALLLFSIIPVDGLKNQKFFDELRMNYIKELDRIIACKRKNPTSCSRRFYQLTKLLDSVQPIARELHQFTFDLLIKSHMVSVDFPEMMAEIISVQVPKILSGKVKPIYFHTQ
SMILES,Potency [1],Potency [2],Potency [3],Potency [4],Potency [5],outcome [6],Potency [7],Potency [8],Potency [9],Potency [10],outcome [11],outcome [12],outcome [13],outcome [14],Potency [15],Potency [16],Potency [17],Potency [18],Potency [19],Potency [20]
O=C(Cl)c1cc(Cl)cc(Cl)c1,inactive,inactive,inactive,inactive,inactive,inactive,inactive,inactive,inactive,inactive,inactive,inactive,inactive,inactive,–,–,–,–,–,–
CCCCCCCCCCCCCCCCN,inactive,–,inactive,inactive,inactive,inactive,inactive,inactive,inactive,–,inactive,inactive,inactive,inactive,inactive,inactive,inactive,–,–,–
Cc1c(Cl)cccc1Nc1ccccc1C(=O)O,inactive,–,inactive,–,inactive,inactive,inactive,–,inactive,–,inactive,inactive,–,inactive,inactive,–,inactive,–,–,–
O=C(O)c1ccc(O)c(O)c1,–,inactive,inactive,inactive,inactive,inactive,inactive,inactive,inactive,inactive,inactive,inactive,inactive,inactive,inactive,inactive,–,inactive,inactive,inactive
CC(C(=O)O)c1ccc2c(c1)Cc1cccnc1O2 (stereo not drawn),–,inactive,inactive,inactive,–,inactive,inactive,inactive,inactive,inactive,inactive,inactive,–,inactive,inactive,inactive,inactive,inactive,inactive,inactive
NC(=O)c1cc[n+](CC2=C(C(=O)[O-])N3C(=O)[C@@H](NC(=O)Cc4cccs4)[C@H]3SC2)cc1,inactive,inactive,inactive,inactive,inactive,inactive,inactive,inactive,inactive,inactive,inactive,inactive,inactive,–,–,–,inactive,inactive,inactive,–
COc1ccc(/C(C)=C/C(=O)O)c(OC)c1,–,inactive,inactive,inactive,inactive,inactive,inactive,inactive,inactive,inactive,inactive,inactive,inactive,–,inactive,inactive,inactive,inactive,inactive,–
C=CC(C)(O)CC/C=C(/C)CCC=C(C)C (stereo not drawn),inactive,inactive,–,inactive,–,–,inactive,inactive,inactive,inactive,inactive,inactive,inactive,inactive,–,–,inactive,inactive,inactive,–
Cc1cc(SC2=C(O)C[C@@](CCc3ccc(N)cc3)(C(C)C)OC2=O)c(C(C)(C)C)cc1CO,inactive,–,–,inactive,–,inactive,inactive,inactive,inactive,inactive,inactive,inactive,–,inactive,inactive,inactive,–,–,–,inactive
CC(=O)Oc1cccc2c1C(=O)c1c(OC(C)=O)cc(C(=O)O)cc1C2=O,inactive,–,inactive,inactive,–,inactive,29.8 µM (active),–,–,–,inactive,inactive,–,inactive,inactive,inactive,–,–,–,inactive
C[C@]12CCC(=O)C=C1[C@@H]1C[C@@H]1[C@H]1[C@@H]3[C@@H]4C[C@@H]4[C@@]4(CCC(=O)O4)[C@@]3(C)CC[C@@H]12,inactive,–,–,inactive,–,–,inactive,–,inactive,–,inactive,inactive,–,inactive,–,–,–,–,inactive,–
CCOc1ccc(NC(C)=O)cc1N,inactive,inactive,inactive,–,inactive,inactive,inactive,–,–,inactive,inactive,inactive,inactive,–,–,–,inactive,inactive,inactive,inactive
O=C(NC1CCN(CCc2c[nH]c3ccccc23)CC1)c1ccccc1,inactive,inactive,–,–,–,inactive,–,inactive,inactive,inactive,inactive,inactive,inactive,inactive,–,inactive,inactive,inactive,–,–
CCn1nc(Cc2ccccc2)cc1C1CCN(C[C@H]2C[C@H](N(C)[C@@H](C(=O)O)C(C)C)C[C@@H]2c2cccc(F)c2)CC1,inactive,–,–,inactive,inactive,inactive,inactive,–,inactive,inactive,–,inactive,–,inactive,–,–,–,–,inactive,–
C[C@H]1C[C@H]2[C@@H]3CCC4=CC(=O)C=C[C@]4(C)[C@@]3(F)[C@@H](O)C[C@]2(C)[C@@]1(O)C(=O)COP(=O)(O)O,inactive,inactive,inactive,inactive,inactive,inactive,inactive,–,inactive,inactive,inactive,inactive,inactive,inactive,–,inactive,inactive,–,inactive,–
CC(C)(Cc1c[nH]c2ccccc12)NCC(O)COc1ccccc1C#N (stereo not drawn),inactive,–,–,26.6 µM (active),–,inactive,inactive,inactive,–,–,inactive,inactive,inactive,inactive,–,inactive,inactive,–,inactive,–
FC(F)(Cl)C(F)(Cl)Cl,–,inactive,inactive,inactive,inactive,inactive,inactive,–,inactive,inactive,inactive,inactive,inactive,inactive,inactive,inactive,–,inactive,inactive,inactive
O=C(O)c1ccncc1,inactive,inactive,–,inactive,–,inactive,inactive,inactive,inactive,inactive,inactive,inactive,inactive,inactive,–,–,inactive,–,inactive,inactive
Cc1nc2sccn2c(=O)c1CCN1CCC(=C(c2ccc(F)cc2)c2ccc(F)cc2)CC1,inactive,–,13.3 µM (active),–,inactive,inactive,inactive,–,inactive,29.8 µM (active),inactive,inactive,–,–,–,–,inactive,inactive,inactive,–

# Source: PubChem BioAssay (Tox21)
